Data: the supplement of paper PMC6522484
± gives the standard deviation of the averaged measurements.

Tests used:
DLD1 [1] = experiment: cell viability (CellTiter-Glo) relative to plate median (fraction of plate median); higher = more viable cells; details: 10 µM, treatment time 24 h
Summary of the method: (§1)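 Reporter and viability luminescence were measured in colorectal cancer cells stably carrying lentiviral TCF/Wnt firefly luciferase reporters. The cells were exposed to kinase inhibitor library compounds at a final 10 µM for 24 h, starting 24 h after seeding in 384-well plates. Each well was normalised to the plate median (webcellHTS2, additive, no log transformation), and two independent replicates were averaged.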

HCT116 [2] = experiment: as above; details: 10 µM; treatment time 24 h; reporter: TCF4/Wnt
Summary of the method: as §1

SW480 [3] = experiment: as above; details: 10 µM; treatment time 24 h; reporter: 7TFP
Summary of the method: as §1

DLD1 [4] = experiment: TCF/Wnt firefly luciferase reporter signal relative to plate median (fraction of plate median); higher = higher Wnt reporter signal; details: 10 µM, treatment time 24 h
Summary of the method: as §1

HCT116 [5] = experiment: as above; details: 10 µM; treatment time 24 h; reporter: TCF4/Wnt
Summary of the method: as §1

SW480 [6] = experiment: as above; details: 10 µM; treatment time 24 h; reporter: 7TFP
Summary of the method: as §1

DLD1 [7] = experiment: cell viability (CellTiter-Glo) relative to plate median (fraction of plate median); higher = more viable cells; details: 5 µM; treatment time 24 h; reporter: 7TFP
Summary of the method: (§2)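 Colorectal cancer cell lines stably carrying lentiviral TCF/Wnt firefly luciferase reporters (7TFP or TCF4/Wnt) were plated in 384-well plates and, 24 h later, given library compounds at a final 5 µM for 24 h. Firefly luciferase or CellTiterGlo luminescence was read on parallel plates with a Tecan F500 reader. Each well's signal was normalised to the plate median in webcellHTS2 (additive, without log transformation). Values are the mean of two independent replicates.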

HCT116 [8] = experiment: as above; details: 5 µM; treatment time 24 h; reporter: TCF4/Wnt
Summary of the method: as §2

SW480 [9] = experiment: as above; details: 5 µM; treatment time 24 h; reporter: 7TFP
Summary of the method: as §2

DLD1 [10] = experiment: TCF/Wnt firefly luciferase reporter signal relative to plate median (fraction of plate median); higher = higher Wnt reporter signal; details: 5 µM; treatment time 24 h; reporter: 7TFP
Summary of the method: as §2

SW480 [11] = experiment: as above; details: 5 µM; treatment time 24 h; reporter: 7TFP
Summary of the method: as §2

In the case of `O=c1[nH]c2ccc(Cl)cc2c(N[C@@H]2CN3CCC2CC3)c1-c1nc2ccccc2[nH]1`, the cell viability (DLD1 [1]; reporter: 7TFP) is reported as 1.004 ± 0.0092, the cell viability (DLD1 [1]; reporter: TCF4/Wnt) is reported as 1.06 ± 0.05 and the cell viability (HCT116 [2]) is reported as 0.521 ± 0.25. The cell viability (SW480 [3]) was 0.992 ± 0.025, the “TCF/Wnt firefly luciferase reporter signal” value (DLD1 [4]; reporter: 7TFP) was 2.27 ± 0.078 and the “TCF/Wnt firefly luciferase reporter signal” value (DLD1 [4]; reporter: TCF4/Wnt) was 2.27 ± 0.18. The “TCF/Wnt firefly luciferase reporter signal” value (HCT116 [5]) was 0.439 ± 0.17 and the “TCF/Wnt firefly luciferase reporter signal” value (SW480 [6]) was 1.8 ± 0.099.
In the case of `O=C1C=C2C=C[C@@H]3C[C@@]2(O1)[C@H]1CCCCN31`, the cell viability (DLD1 [7]) is reported as 1.1 ± 0.057, the cell viability (HCT116 [8]) is reported as 1.11 ± 0.064 and the cell viability (SW480 [9]) is reported as 1.02 ± 0.063. For the same compound, the “TCF/Wnt firefly luciferase reporter signal” value (DLD1 [10]) was 1.01 ± 0.023 and the “TCF/Wnt firefly luciferase reporter signal” value (SW480 [11]) was 0.988 ± 0.013.
For `CC1(C)C2CC(=O)[C@]3(C)C(CC[C@@]4(C)[C@H](c5ccoc5)OC(=O)C5OC543)[C@@]2(C)[C@@H](O)C[C@H]1O` (stereo partly drawn), the cell viability (DLD1 [7]) was 0.996 ± 0.048, the cell viability (HCT116 [8]) was 1.04 ± 0.057 and the cell viability (SW480 [9]) was 0.995 ± 0.05. For the same compound, the “TCF/Wnt firefly luciferase reporter signal” value (DLD1 [10]) was 1.01 ± 0.098 and the “TCF/Wnt firefly luciferase reporter signal” value (SW480 [11]) was 1.02 ± 0.054.
With `COC1=C[C@@H]2[C@@H]3Cc4ccc(OC)c(O)c4[C@]2(CCN3C)CC1=O` the cell viability (DLD1 [7]) was 0.973 ± 0.0085, the cell viability (HCT116 [8]) was 0.925 ± 0.017 and the cell viability (SW480 [9]) was 0.987 ± 0.033. The “TCF/Wnt firefly luciferase reporter signal” value (DLD1 [10]) was 1.03 ± 0.11 and the “TCF/Wnt firefly luciferase reporter signal” value (SW480 [11]) was 0.997 ± 0.16.
Compound `O=[N+]([O-])O[C@@H]1CO[C@H]2[C@@H]1OC[C@@H]2O` has a cell viability (DLD1 [7]) of 0.98 ± 0.018, a cell viability (HCT116 [8]) of 1.06 ± 0.028 and a cell viability (SW480 [9]) of 1.02 ± 0.03. The “TCF/Wnt firefly luciferase reporter signal” value (DLD1 [10]) was 0.989 ± 0.28 and the “TCF/Wnt firefly luciferase reporter signal” value (SW480 [11]) was 0.915 ± 0.12.
With `C=C1[C@@H]2CCC3[C@@](CC[C@@H]4[C@H](C(=O)O)C[C@@H](O[C@@H]5O[C@H](CO)[C@@H](OS(=O)(=O)O)[C@H](OS(=O)(=O)O)[C@H]5OC(=O)CC(C)C)C[C@@]34C)(C2)[C@@H]1O` (stereo partly drawn) the cell viability (DLD1 [7]) was 1 ± 0.093, the cell viability (HCT116 [8]) was 1.04 ± 0.061 and the cell viability (SW480 [9]) was 1.01 ± 0.054. The “TCF/Wnt firefly luciferase reporter signal” value (DLD1 [10]) was 1.03 ± 0.072 and the “TCF/Wnt firefly luciferase reporter signal” value (SW480 [11]) was 0.9585 ± 0.0064.
`OCC(O)Cc1ccc2c(c1)OCO2` (stereo not drawn) was tested, and the cell viability (DLD1 [7]) was 1.03 ± 0.095, the cell viability (HCT116 [8]) was 1.04 ± 0.014 and the cell viability (SW480 [9]) was 1.02 ± 0.033. The “TCF/Wnt firefly luciferase reporter signal” value (DLD1 [10]) was 0.922 ± 0.091 and the “TCF/Wnt firefly luciferase reporter signal” value (SW480 [11]) was 0.985 ± 0.036.
In the case of `C=C[C@@H]1C2=CCOC(=O)C2=CO[C@H]1O[C@@H]1O[C@H](CO)[C@@H](O)[C@H](O)[C@H]1O`, the cell viability (DLD1 [7]) is reported as 0.971 ± 0.098, the cell viability (HCT116 [8]) is reported as 0.9495 ± 0.0078 and the cell viability (SW480 [9]) is reported as 1.03. For the same compound, the “TCF/Wnt firefly luciferase reporter signal” value (DLD1 [10]) was 0.923 ± 0.12 and the “TCF/Wnt firefly luciferase reporter signal” value (SW480 [11]) was 0.926 ± 0.034.
With `CC1(C)C(=O)[C@@H]2O[C@@H]2[C@@]2(C)C1C[C@@H](O)[C@]1(C)C2CC[C@@]2(C)[C@H](c3ccoc3)OC(=O)C3OC321` (stereo partly drawn) [1,2alpha-EPOXYDEACETOXYDIHYDROGEDUNIN] the cell viability (DLD1 [7]) was 1.01 ± 0.032, the cell viability (HCT116 [8]) was 1.12 ± 0.099 and the cell viability (SW480 [9]) was 1.01 ± 0.056. For the same compound, the “TCF/Wnt firefly luciferase reporter signal” value (DLD1 [10]) was 0.962 ± 0.013 and the “TCF/Wnt firefly luciferase reporter signal” value (SW480 [11]) was 0.957 ± 0.22.
In the case of `CC(C)(C)NCC(O)c1cc(Cl)c(N)c(Cl)c1` (stereo not drawn), the cell viability (DLD1 [7]) is reported as 1.01 ± 0.024, the cell viability (HCT116 [8]) is reported as 1.03 ± 0.05 and the cell viability (SW480 [9]) is reported as 0.922 ± 0.012. For the same compound, the “TCF/Wnt firefly luciferase reporter signal” value (DLD1 [10]) was 0.97 ± 0.038 and the “TCF/Wnt firefly luciferase reporter signal” value (SW480 [11]) was 0.942 ± 0.0071.
`CN1C[C@H](CNC(=O)OCc2ccccc2)C[C@@H]2c3cccc4c3c(cn4C)C[C@H]21` showed a cell viability (DLD1 [7]) of 1.03 ± 0.049, a cell viability (HCT116 [8]) of 1.03 ± 0.069 and a cell viability (SW480 [9]) of 1.09 ± 0.057. The “TCF/Wnt firefly luciferase reporter signal” value (DLD1 [10]) was 0.986 ± 0.049 and the “TCF/Wnt firefly luciferase reporter signal” value (SW480 [11]) was 1.01 ± 0.052.
Compound `COc1ccc(O)c2c(=O)c3c(OC)cc4c(c3oc12)C1C=COC1O4` (stereo not drawn) has a cell viability (DLD1 [7]) of 1.06 ± 0.057, a cell viability (HCT116 [8]) of 1.03 ± 0.057 and a cell viability (SW480 [9]) of 1.02 ± 0.028. The “TCF/Wnt firefly luciferase reporter signal” value (DLD1 [10]) was 1.01 ± 0.11 and the “TCF/Wnt firefly luciferase reporter signal” value (SW480 [11]) was 0.999 ± 0.044.
`COc1cccc2c1cc([N+](=O)[O-])c1c(C(=O)O)cc3c(c12)OCO3` showed a cell viability (DLD1 [7]) of 0.983 ± 0.052, a cell viability (HCT116 [8]) of 1.06 ± 0.098 and a cell viability (SW480 [9]) of 1.01 ± 0.018. For the same compound, the “TCF/Wnt firefly luciferase reporter signal” value (DLD1 [10]) was 1.28 ± 0.12 and the “TCF/Wnt firefly luciferase reporter signal” value (SW480 [11]) was 1.1 ± 0.13.
